Source: PubChem (National Center for Advancing Translational Sciences (NCATS))
Sampled rows, rich in hits. Any-hit rate of the full collection: about 7.9%.
KB-3-1 tox – KB-3-1 parental cell cytotoxicity. KB-3-1 viability, CellTiter-Glo ATP luminescence, 72 h. Potency, µM (top dose mostly 46.1 µM), hits mostly cytotoxic. 1.4% of 400,000 active; also: nearly all actives have a fitted effect of over 60% in size
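Viability of parental KB-3-1 cells, measured by CellTiter-Glo luminescence, followed a 72 h incubation at 37 °C with pinned compounds in phenol-red-free DMEM containing 10% FBS.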
HT1080 IDH1KD tx – toxicity to HT-1080 IDH1 knockdown cells (counter line); HT-1080 IDH1 knockdown viability, ATP luminescence, 48 h; Potency, µM (doses to about 46.1 µM), usual class: cytotoxic; 2% of 360,000 active
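CellTiter-Glo luminescence after 48 h compound exposure at 37 degrees C of IDH1-knockdown HT-1080 cells in 5% FBS RPMI. %Activity scaled between DMSO wells and cell-free media wells, with curves fitted and assigned curve classes.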
KB-V1 cytotox – KB-V1 MDR subline cytotoxicity | KB-V1 MDR cells viability, CellTiter-Glo, 72 h | Potency, µM (highest dose often 46.1 µM), most hits filed as cytotoxic | 3.4% of 400,000 active; also: nearly all actives have a fitted effect of over 60% in size
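KB-V1 MDR subline cells in DMEM (phenol-red free, 10% FBS) exposed to compounds in qHTS concentration series for 72 h at 37 degrees C. Viability read by CellTiter-Glo luminescence; concentration-effect curves fitted after normalization and correction.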
MCF10A rereplic – DNA re-replication induction in MCF 10a cells. MCF 10A DNA re-replication, Hoechst nuclear intensity, 48 h. Potency, µM (doses to about 46.1 µM), actives largely listed as activators. 2.9% of 350,000 active. AID 624296; also: nearly all actives have a fitted effect of over 50% in size
SW480 rereplic – induces DNA re-replication in SW480 colon adenocarcinoma cells. SW480 DNA re-replication, Hoechst DNA content imaging, 48 h. 1.8% of 340,000 active. Potency, µM (series often up to 46.1 µM), hits mostly activators; also: nearly all actives have a fitted effect of over 55% in size
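Image-based DNA-content assay: after two days of treatment, nuclei were labelled with the DNA dye Hoechst and imaged, and hits were compounds raising the count of nuclei showing high fluorescence intensity.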
HT1080NT lethal – kills 2HG-producing HT-1080-NT fibrosarcoma cells; 1.6% of 360,000 active; Potency, µM (top dose mostly 46.1 µM), most hits filed as cytotoxic; HT-1080-NT fibrosarcoma viability, CellTiter-Glo ATP luminescence, 48 h;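 also: NT is the 2HG producing partner of a matched IDH1 knockdown line; nearly all actives have a fitted effect of over 55% in size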
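Fibrosarcoma NT cells, 750 per well in 5% FBS RPMI, were exposed to compound for 48 hours. Viability: CellTiter-Glo luminescence.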
A number is an active result; – = inactive; ? = inconclusive; · = no result shown; ! = not active in a repeat; [ ] = another dose, or the depositor's remark. Calls follow the shape of the dose curve; as a rule, active = well fitted curve in the direction sought with a large enough effect; inconclusive = small, poorly fitted or top-dose-only effect, or another doubt; inactive = no such curve, though single readings can be large; an effect the other way counts as inactive or inconclusive.

SMILES | KB-3-1 tox | HT1080 IDH1KD tx | KB-V1 cytotox | MCF10A rereplic | SW480 rereplic | HT1080NT lethal
CCC(C)[C@@H](NC(=O)OC(C)(C)C)c1nnc(S(=O)(=O)Cc2cccc(C)c2)o1 (some centres undefined) | – | –[9.24 µM] | – | 16µM | ? | 18µM
O=C(Nc1ccc(OCC(F)(F)C(F)F)c(C(F)(F)F)c1)c1ccccc1 | – | ? | ? | ? | – | ?
O=c1[nH]c(NCCO)c(N=Cc2ccccc2)c(=O)[nH]1 | – | – | – | ? | 2.3µM | ?
Cc1[nH]n(-c2ccccc2)c(=O)c1/C=N/NC(=O)COc1ccccc1[N+](=O)[O-] | ? | ? | ? | ? | 13µM | ?
O=C(Nc1ccc(N2CCCCC2)c(S(=O)(=O)Nc2ccccc2Cl)c1)c1cccnc1 | · | – | · | 18µM | ? | –
O=C(NCCCN1CCN(c2ccccc2)CC1)c1cc2c(s1)-c1ccccc1OC2 | – | · | – | · | · | ·
O=C(NCCc1ccccc1)c1ccc(NC(=O)C2CCC2)cc1 | – | – | – | – | – | –
O=C(c1ccc(Br)cc1)c1sc(N2CCOCC2)nc1-c1ccccc1 | ? | – | ? | 16.4µM | – | –
COC(=O)CCn1c(C)cc(C(=O)COc2ccccc2C(N)=O)c1C | – | ? | ? | – | – | –
COc1ccc(CNCC(O)COc2ccc(C(C)(C)c3ccccc3)cc2)cc1 (centres undefined) | ? | 16.4µM | ? | ? | ? | 20.6µM
Nc1ccn([C@@H]2O[C@H](CNCc3cc(Cl)ccc3OCc3ccc(Cl)cc3)[C@@H](O)[C@H]2O)c(=O)n1 | – | – | – | · | · | –
COc1ccc(NC(=O)CSc2nc3sc(C)cc3c(=O)n2C)c(OC)c1 | – | – | 8.2µM | – | – | ?
CCCc1c(-c2ccc(Cl)cc2)ncn1Cc1cccc(-c2ccccc2)c1 | 16µM | ? | ? | · | · | ?
COc1ccc(NC(=O)c2oc3ccccc3c2NC(=O)COc2ccccc2OC)c(OC)c1 | – | – | – | – | – | –
O=C(c1ccccc1)N1CCN(c2ccc([N+](=O)[O-])c(NCc3cccnc3)c2)CC1 | ? | – | 2.59µM | – | – | –
O=c1oc2ccccc2cc1-c1nc(-c2cccs2)no1 | – | · | – | · | · | ·
COc1cccc(CCNC(=O)c2c(O)nc3c(C)cccn3c2=O)c1 | – | · | ? | · | · | ·
COc1ccc(-c2coc3c(C(=O)NCC(C)C)cccc23)c(C)c1 | ? | ? | 15µM | · | · | ?
COc1ccc(C(CNc2ccc(S(=O)(=O)N3CCN(C)CC3)cc2[N+](=O)[O-])N(C)C)cc1 (centres undefined) | – | – | ? | – | – | –
CN1CCCC1CCNc1ccc2c(=O)c3ccccc3oc2c1 (centres undefined) | – | – | – | 18.4µM | ? | –
CCC1CCc2nc3sc(C(=O)Nc4cccc(F)c4)c(N)c3cc2C1 (centres undefined) | – | · | – | · | · | ·
O=C(c1ccccc1F)N1CCN(c2ccc([N+](=O)[O-])c(NCc3cccnc3)c2)CC1 | – | – | – | – | – | –
CCN(CC)c1ccc(N=C2C(=O)Nc3ccccc32)cc1 | ? | 20.6µM | – | ? | ? | ?
CCOCC(=O)Nc1c(C(=O)Nc2ccccc2OC)oc2ccccc12 | – | – | 1.8µM | – | – | –
Cc1ccc(OCCOC(=O)Nc2ccccc2)cc1 | – | – | ? | – | – | –
SMILES | KB-3-1 tox | HT1080 IDH1KD tx | KB-V1 cytotox | MCF10A rereplic | SW480 rereplic | HT1080NT lethal
COc1ccc2c(CNCc3cccs3)c(C(=O)O)n(Cc3ccccc3F)c2c1 | – | · | – | · | · | ·
CC(NC(=O)Cc1ccc(NC(=O)N2CCSc3ncccc32)cc1)c1ccccc1 (centres undefined) | – | · | – | · | · | ·
Cc1ccc(-c2cc(-c3ccc(F)cc3)n[nH]2)c(O)c1 | ? | 18µM | – | ? | ? | 26µM
O=C(N/N=C(\Cc1ncc[nH]1)c1ccccc1)c1ccncc1 | ? | 4.1µM | – | ? | ? | –
O=C(CN1CCN(S(=O)(=O)c2ccc3ccccc3c2)CC1)Nc1ccc(N2CCOCC2)cc1 | – | – | – | – | – | –
Cc1ccc(C2(CCNCc3ccc(N(C)C)cc3)CCOC(C(C)C)C2)cc1 (centres undefined) | ? | 18.4µM | ? | ? | ? | 23.1µM
CNC(=O)OCc1nc(SSC(C)(C)C)n(C)c1COC(=O)NC | ? | 18.4µM | – | 2.91µM | 4.11µM | ?
O=C(N/N=C/c1cc(Cl)cc([N+](=O)[O-])c1O)NC12CC3CC(CC(C3)C1)C2 | ? | – | ? | 18.4µM | – | –
Cc1cccc(/C=N/NC(=O)c2cc(-c3cccnc3)nc3ccccc23)c1 | – | – | – | – | – | –
CCCCN(CC)CCNC(=S)Nc1ccc2nc(N3CCN(C)CC3)cc(C)c2c1 | ? | ? | – | – | ? | 26µM
COc1ccccc1NC(=O)c1cc(=O)c2ccc(C)c(C)c2o1 | – | · | – | · | · | ·
Cc1ccc(NC(=O)COc2ccccc2)cc1Cl | – | – | – | ? | – | –
CN(C)/C=N/c1ncc(C(=O)c2ccc(-c3ccccc3)cc2)s1 | – | – | 12µM | 9.2µM | – | –
O=C1CC(=O)CC(c2ccccc2)C1 | – | – | – | – | – | –
CCOc1ccccc1NC(=O)c1ccc2c(Cl)c3c(nc2c1)CCC3 | – | · | – | · | · | ·
COc1cccc(/C=N/NC(=O)CNC(=O)c2cccs2)c1O | – | ? | – | – | – | ?
COc1ccc(CN(C)C(=O)c2cc(-c3ccccc3)nc3ccc(C)cc23)c(OC)c1 | 18.4µM | ? | ? | · | · | ?
CC(=O)Nc1cccc(-c2ccnc3c2CC(C)(C(=O)Nc2ccc(F)c(Cl)c2)O3)c1 (centres undefined) | ? | ? | 21µM | · | · | ?
COc1cccc(N2CCN(C(=O)c3cc(C)oc3C)CC2)c1 | 23µM | ? | 15µM | ? | ? | ?
COc1cc(-c2noc(C)c2-c2ccc(N(C)C)nc2)cc(OC)c1OC | 0.0065µM | 0.18µM | 0.21µM | ? | 0.29µM | 0.0058µM
Cc1cccc(NC(=O)CSc2nnc(-c3cnccn3)n2Cc2ccco2)c1 | – | – | – | – | – | –
O=C(NN1CCCCC1)NN1CCCCC1 | – | – | – | · | · | –
CSCCC(NS(=O)(=O)c1ccc(Cl)cc1)C(=O)OCC(=O)c1c(C)[nH]c2ccccc12 (centres undefined) | ? | – | 14.6µM | 11.6µM | – | –
COc1cccc(N2CCN(C(=O)c3ccc(CS(=O)c4ccc(C)cc4)o3)CC2)c1 (centres undefined) | 0.366µM | 0.291µM | ? | ? | ? | 0.206µM
